Experimental data as given in PubChem BioAssay (NCI).
Compounds without any hit were thinned out: in the full panel of roughly 83,000, 20% have a hit.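 Step 1: grow cells in 96-well plates. Step 2: add test compound at a single concentration. Step 3: incubate 48 h. Step 4: record percent growth.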 Unmarked numbers belong to inactive results. Active and inactive are the calls of the source. The calls were made as follows: active = growth percent below 10; inactive = the rest.

Test system: SF-539 CNS
Assay: NCI-60 one-dose screen, 48 h (100 = growth as untreated, 0 = no growth, -100 = all killed)
Conditions: 10 µM unless noted

Structure (SMILES) | growth
COc1cc(C2C3=C(COC3=O)Nc3c2ccc2c3CCCC2)cc2c1OCO2 (configuration not stated) | 4.95% (active)
FC(F)(F)c1cccc(-n2nnc3cnc(Nc4ccc(N5CCCCC5)cc4)nc32)c1 | 90.7%
COc1cc(CCn2nnc3c(Nc4ccc(N5CCOCC5)cc4)ncnc32)cc(OC)c1 | 87.5%
Nc1c(C(=O)Nc2cccc(Cl)c2Cl)sc2nc3c(cc12)C(=O)CCC3 | 105%
COC(=O)c1ccc2nc(-c3cc4ccccc4n3C)n(CCCCOc3cc4c(cc3OC)C(=O)N3CCC[C@H]3C=N4)c2c1 | -13.8% (active)
O=Nc1c(-c2c(O)[nH]c3ccc([N+](=O)[O-])cc23)[nH]c2ccc(O)cc12 | -34.1% (active)
Nc1nc(-c2cc3ccccc3o2)cc(=O)c(=O)[nH]1 | 89.3%
COc1cc(-c2n[nH]nc2-c2ccc3c(c2)OCCO3)cc(OC)c1OC | -35.9% (active)
Nc1nc(Cl)c2c(ncn2Cc2ccc(CCl)cc2)n1 | 82.5%
Cc1cc(Nc2nc(-c3ccncc3)nc3ccccc23)n[nH]1 | 59.5%
O=C(Nc1cc(C(F)(F)F)cc(C(F)(F)F)c1)Nc1ccc(OCc2nnc(-c3ccc(Cl)cc3)o2)c(F)c1 | 10.5%
CCN1C(=O)N(CC)C2Nn3c(s/c(=C\c4cccc(F)c4)c3=O)=NC21 (configuration not stated) | 68.3%
